The values below come from PubChem BioAssay AID651582 (Sanford-Burnham Center for Chemical Genomics, 2012).

Molecules are shown by their SMILES. Values joined by “and” are separate entries in the source; they are usually repeats but may differ in a detail not shown here. Identical values can stand only once. Hit rate of the full screen: of about 230,000 compounds, about 1,500 (0.65%) were called active.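 Rule for the calls: active = pattern-corrected inhibition of lipid staining of at least 50% with the nuclear-stain viability signal not falling by more than 50%; inactive = the rest, inconclusive results apart.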 What follows is part of a selection rich in actives, with near analogues and random picks from the rest.

This assay can be described thus: inhibitors of triacylglycerol accumulation, primary screen, cell-based, uHTS, fluorescence, H9c2 (AID 651582).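 For inhibition: 0% = DMSO wells and 100% = triacsin C control wells.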 Conditions: H9c2 cells, Nile Red lipid (TAG) fluorescence, at 12.5 µM, cells loaded with 200 µM oleic acid; DAPI nuclei signal change (viability), lower = more cytotoxic: measured here: DAPI nuclei count viability; inhibition: stronger effect = higher value.
`NC(=O)CSc1nnc(-c2cccc(S(=O)(=O)N3CCOCC3)c2)o1`: the DAPI nuclei signal change (viability), lower = more cytotoxic was 2.86% and the inhibition is 9.91% (inactive).
The matching figures for `O=C(NCCO)c1cccc(-c2cccc3nccn23)c1`: 4.67% and -6.44% (inactive).
The matching figures for `Cc1nnc(N/N=C/c2cccs2)[nH]c1=O`: 4.89% and 29.3% (inactive).
For `CNC(=O)c1ccc(NC(=O)c2cccc(C(F)(F)F)c2)cc1`, the DAPI nuclei signal change (viability), lower = more cytotoxic was found to be -4.98% and the inhibition was -1.2% (inactive).
With `CCOc1ccc(-n2c(O)c(/C=N/Nc3nnc(C)c(=O)[nH]3)c3ccccc3c2=O)cc1`, the DAPI nuclei signal change (viability), lower = more cytotoxic came out at 5.58% and the inhibition is -10.7% (inactive).
The matching figures for `CS(=O)(=O)/C(C#N)=C/c1cccn1S(=O)(=O)c1ccc([N+](=O)[O-])cc1`: 8.58% and -3.62% (inactive).
In the same order, the values of `Cc1ccccc1NC(=O)CSc1nc2ccc(Nc3nc(N4CCOCC4)nc(N4CCOCC4)n3)cc2s1` are -7.17% and 62.6% (active).
In the same order, the values of `CC(C)CCOc1ccc(C(=O)Nc2cc(S(=O)(=O)N3CCOCC3)ccc2N2CCOCC2)cc1` are -52.3% and 65.1% (inactive).
Take `Cc1[nH]c2ccccc2c1C(=O)C(=O)NCc1nnnn1-c1cccc(F)c1`: the DAPI nuclei signal change (viability), lower = more cytotoxic is 9.45% and the inhibition was -12.5% (inactive).
As for `COc1ccc2sc(-c3ccc(S(C)(=O)=O)cc3)c(-c3ccc(C(N)=O)cc3)c2c1`, the DAPI nuclei signal change (viability), lower = more cytotoxic was -5.68% and the inhibition was 33.1% (inactive).
The matching figures for `Cc1ccc(NC(=O)CN(C)C(=O)c2ccc(Cl)c(S(=O)(=O)NCc3ccco3)c2)cc1`: -5.08% and 12.3% (inactive).
In the same order, the values of `CN1OC[C@@H]2CN[C@H](c3ccc(-c4ccccc4)cc3)C[C@@H]21` are -19.9% and 37.5% (inactive).
In the same order, the values of `C/C(=N\Nc1ccc(Cl)nn1)c1ccccc1O` are -30.3% and 59.1% (active).
Turning to `COc1ccc(C(=O)OCC(=O)Nc2cc(C)on2)cc1F`, the DAPI nuclei signal change (viability), lower = more cytotoxic stood at -5.17% and the inhibition is 7.73% (inactive).
Take `COc1ccc(-c2ccc3c(c2)C2CC3CCN2CCC#N)cc1` (stereo unspecified): the DAPI nuclei signal change (viability), lower = more cytotoxic stood at 3.73% and the inhibition is -6.07% (inactive).
The matching figures for `Cc1nc2c(OCC(=O)C(C)(C)C)cccn2c1N(C)Cc1cccs1`: 21.8% and -5.32% (inactive).
The matching figures for `Cc1cc(NC(=O)CSc2nc(C(C)C)nc3sc4c(c23)CCC(C)C4)no1` (stereo unspecified): 1.86% and 65.3% (active).
The matching figures for `O=C(OC12CC3CC(CC(C3)C1)C2)c1ccc(NCc2cc(O)ccc2O)cc1`: -61.6% and 111% (inactive).
In the case of `C=CCNC(=S)N/N=C/c1ccc(OCc2ccccc2)cc1`, the DAPI nuclei signal change (viability), lower = more cytotoxic is 1.44% and the inhibition was 9.8% (inactive).
In the same order, the values of `O=C(NN=Cc1ccccc1)c1ccccc1` are 1.87% and -3.23% (inactive).
On to `Cc1nnc(N/N=C/c2ccccn2)[nH]c1=O`, for which the DAPI nuclei signal change (viability), lower = more cytotoxic was -33.8% and the inhibition is 53.3% (active).
The matching figures for `Cc1ccc(S(=O)(=O)N(Cc2cccc([N+](=O)[O-])c2)C(=O)N2CCN(C)CC2)cc1`: -12.6% and 6.71% (inactive).
In the same order, the values of `CCN(CC(=O)Nc1ccc(NC(C)=O)cc1)C(=O)CSC(=S)N1CCCC1` are -7.39% and -13.5% (inactive).
Take `COc1ccc(OC)c2sc(NC(=O)C3COc4ccccc4O3)nc12` (stereo unspecified): the DAPI nuclei signal change (viability), lower = more cytotoxic was -0.689% and the inhibition is -1.03% (inactive).
In the same order, the values of `O=C(COC(=O)/C=C/c1cccc(Cl)c1)NCc1cccs1` are -2.53% and 1.94% (inactive).
Take `O=C1Nc2ccc(Br)cc2/C1=N/N=C/C1=C(N2CCOCC2)C(=C\c2ccccc2)/CC1`: the DAPI nuclei signal change (viability), lower = more cytotoxic was determined as -30.7% and the inhibition was 142% (active).
In the same order, the values of `C=C1CCC(N(O)c2cc(C)on2)C(=C)CCC2C1CC2(C)C` (stereo unspecified) are 2.7% and -2.19% (inactive).
In the same order, the values of `O=C1CC2(CCN(C(=O)COc3ccc(F)cc3)CC2)Oc2ccccc21` are -14.6% and 21.4% (inactive).
In the same order, the values of `COc1ccc(-c2cc(C(F)(F)F)nc(S(C)(=O)=O)n2)cc1OC` are -22.6% and 52.7% (active).
Take `CCOC(=O)/C=c1\s/c(=C\c2ccc(C#N)cc2)c(=O)n1CC(=O)Nc1cccc(C)c1C`: the DAPI nuclei signal change (viability), lower = more cytotoxic is -32.2% and the inhibition was 50.4% (active).
In the same order, the values of `COc1ccc(C(CNC(=O)c2cccc(S(=O)(=O)Nc3ccc(Br)cc3)c2)N(C)C)cc1` (stereo unspecified) are 7.9% and -15.7% (inactive).
The matching figures for `COc1cc(C(=O)OCC(=O)NC23CC4CC(CC(C4)C2)C3)cc(OC)c1OC`: -0.331% and -18.4% (inactive).
The matching figures for `CCCOc1ccccc1C1CC(=O)Nc2cc3c(cc21)OCO3` (stereo unspecified): -7.65% and 28.7% (inactive).
For `CC1=C(C(=O)Nc2cccc(C(=O)NCC(C)c3ccccc3)c2)SCCO1` (stereo unspecified), the DAPI nuclei signal change (viability), lower = more cytotoxic was -4.49% and the inhibition is 4.45% (inactive).
As for `O=C(C1Cc2ccccc2CN1C(=O)c1ccco1)N1CCN(c2ccccc2)CC1` (stereo unspecified), the DAPI nuclei signal change (viability), lower = more cytotoxic is 0.303% and the inhibition was 25.4% (inactive).
Consider `CCN1C(=O)/C(=C2/Sc3ccccc3N2CCCS(=O)(=O)O)SC1=S`, for which the DAPI nuclei signal change (viability), lower = more cytotoxic was 12.7% and -2.03%; the inhibition is -9.06% (inactive) and 5.16% (inactive).
With `C=CCOC(=O)N1CCC2CC1c1cc(-c3ccc(OC)cc3)ccc12` (stereo unspecified), the DAPI nuclei signal change (viability), lower = more cytotoxic was 8.41% and the inhibition is -34.5% (inactive).
As to `CCN(CC)C(=O)CN(c1cccc([N+](=O)[O-])c1)S(=O)(=O)c1ccccc1`, the DAPI nuclei signal change (viability), lower = more cytotoxic was -11.2% and the inhibition was 5.09% (inactive).
